Activity calls are given as the source filed them. How the source made its calls: active means hit-call score of the fitted dose curve at least 0.9, where 1 is the maximum; inactive means score below 0.9.

This assay is described as follows: ATG_Oct_MLP_CIS: Attagene CIS-FACTORIAL HepG2 Assay for human Octamer-Binding Transcription Factor (Oct) (AID 2282993). The settings on record: HepG2 Attagene cis-factorial Oct reporter, mRNA; actives raise or lower the signal. The procedure: ATG_CIS is a cell-based, multiplexed-readout assay that uses HepG2, a human liver cell line, with measurements taken at 24 hours after chemical dosing in a 24-well plate.ATG_Oct_MLP_CIS is one of 52 assay component(s) measured or calculated from the ATG_CIS assay. It is designed to make measurements of mRNA induction, a form of inducible reporter, as detected with fluorescence intensity signals by Reverse transcription polymerase chain reaction (RT-PCR) and Capillary electrophoresis technology.Data from the assay component ATG_Oct_MLP_CIS was analyzed into 1 assay endpoint. This assay endpoint, ATG_Oct_MLP_CIS, was analyzed with bidirectional fitting relative to DMSO as the negative control and baseline of activity. Using a type of inducible reporter, measures of mRNA for gain or loss-of-signal activity can be used to understand the reporter gene at the transcription factor-level as they relate to the gene POU2F1. Furthermore, this assay endpoint can be referred to as a primary readout, because this assay has produced multiple assay endpoints where this one serves a reporter gene function. To generalize the intended target to other relatable targets, this assay endpoint is annotated to the dna binding intended target family, where the subfamily is POU domain protein.
Human liver HepG2 cells are transiently transfected with multiple reporter transcription units (MRTUs) in 6-well plates using FuGene 6 reagent (Roche; 3 ml FuGene/1 mg DNA). The MRTU constructs are regulated by a cis-regulating element (promoter). […] A major difference between the CIS and TRANS system is that in CIS activities of endogenous TFs are measured, whereas the TRANS assay evaluates changes in activities of exogenous, chimeric NR-Gal4 proteins. […] At the end of 24 hour incubation, total RNA was isolated using TriZol reagent (Invitrogen). The isolated RNA is then reverse-transcribed using oligo(dT) primer and Mo-MLV reverse transcriptase (Invitrogen) with DNAse I (Ambion) treatment for 30 min. The one-tenth of the produced cDNA was amplified by PCR using Taq DNA polymerase (Invitrogen) and two reporter sequence-specific primers. The PCR products were fluorescently labeled by primer extension with 6-arboxyfluorescein (6-FAM) 5'-labeled reporter sequence-specific primer (2 min at 95 C, 20 s at 68 C and 10 min at 72 C) and these products were digested with 5U of HpaI (New England Biolabs) for 2h at 37 C. The fragments were purified using Qiaquick PCR columns (Qiagen), analyzed on an ABI 3130xL genetic analyzer (Applied Biosystems) with peak positions identified by using a set of X-rhodamine (ROX)-labeled MapMarker1000 molecular weight standards (BioVentures). The raw capillary electrophoresis data was processed using Attagraph software (Attagene).
As for `CCc1ccc(C=O)cc1`, the result was inactive.

Take `CCCCOCCOCCSC#N`: the compound was called inactive. On the same count and under the same terms, next, `O=S(=O)(O)c1cccc2c(S(=O)(=O)O)cccc12`: “inactive”; `O=C1C(c2[nH]c3ccc(S(=O)(=O)O)cc3c2O)=Nc2ccc(S(=O)(=O)O)cc21`: “inactive”.

For `O=C(Oc1ccccc1)c1ccc(O)cc1`, the result was inactive. As to `Nc1ccc(S(N)(=O)=O)cc1`, the outcome was inactive.

On to `CCCCCCCCCCN`, for which the compound was called inactive. Same read-out and setting: next, `O=C(O)c1cccc(C(F)(F)F)c1`: “inactive”. `CN(CCOc1ccc(CC2SC(=O)NC2=O)cc1)c1ccccn1` (stereo not given): the outcome was inactive. On to `Cc1ccc(O)c(C(C)(C)C)c1`, for which the AC50 (as a rule, the midpoint of the concentration-response curve, whichever way the signal moves) is 143 µM (active). As for `COC(=O)Cc1cccc2ccccc12`, the compound was called inactive. Still for that read-out and setting: next, `CC[Si](OC(C)=O)(OC(C)=O)OC(C)=O`: “inactive”; `C=CCOC(=O)CCC1CCCCC1`: “inactive”. Still for that read-out and setting: next, `O=C(O)COCCN1CCN(C(c2ccccc2)c2ccc(Cl)cc2)CC1` (stereo not given): “inactive”; `COc1cc(C(C)(C)C)c(O)c(C(C)(C)C)c1`: “inactive”. Regarding `Cc1ccc(C(C)C)cc1O`, the result was inactive. On to `CC(CCO)CCCC(C)(C)O` (stereo not given), for which the result was inactive. On the same count and under the same terms, next, `CC(C)(Oc1ccc(CCNC(=O)c2ccc(Cl)cc2)cc1)C(=O)O`: “inactive”; `NC(N)=NC(=O)c1nc(Cl)c(N)nc1N`: “inactive”; `CCCC1CCC(=O)O1` (stereo not given): “inactive”. Still for that read-out and setting: next, `ClCCCl`: “inactive”. For the compound `CNCCCC12CCC(c3ccccc31)c1ccccc12`, the AC50 was 15.4 µM (active). On to `O=[N+]([O-])c1cc(C(F)(F)F)ccc1Cl`, for which the outcome was inactive.

Turning to `NCCCN1CCOCC1`, the compound was called inactive.

With `C=O`, the outcome was inactive. On the same count and under the same terms, next, `CSc1nnc(C(C)(C)C)c(=O)[nH]1`: “inactive”; `CCCC[n+]1ccccc1`: “inactive”; `O=Cc1ccc(F)cc1`: “inactive”.

For `COC(C(=O)O)c1ccccc1` (stereo not given), the result was inactive.

Regarding `O=P(c1ccccc1)(c1ccccc1)c1ccccc1`, the compound was classed as inactive. Consider `O=Nc1ccc(Nc2ccccc2)cc1`, for which the AC50 was 33.4 µM (active). For the compound `CC1(C)[C@H]2CC[C@]1(C)[C@H](O)C2`, the compound was called inactive.

`OCC(CO)(CO)COCC(CO)(CO)CO`: the outcome was inactive. In the case of `CC(=O)Nc1ccccc1O`, the compound was called inactive.

Regarding `O=S(=O)(O)NC1CCCCC1`, the compound was classed as inactive. Still for that read-out and setting: next, `Cc1ccc(C(=O)c2cc(O)c(O)c([N+](=O)[O-])c2)cc1`: “inactive”; `CCCCCCCCCCCCN`: “inactive”; `C[C@H]1C[C@@H]2[C@H]([C@@H](O)C[C@@]3(C)[C@H]2CC[C@]3(O)C(=O)CO)[C@@]2(C)C=CC(=O)C=C12`: “inactive”. Turning to `CC(C)[C@@H]1CC[C@@H](C)CC1=O`, the compound was called inactive.

With `O=C1OC2(c3cc(Br)c(O)c(Br)c3Oc3c2cc(Br)c(O)c3Br)c2c(Cl)c(Cl)c(Cl)c(Cl)c21`, the compound was classed as inactive.
